# Screening results from PubChem.
# HTT ATP protect: protects HTT-Q103 PC12 cells, measured by ATP. PC12 HTT-Q103 induced, cytoprotection, ATP luminescence, 40 h. Potency, µM (highest dose often 56.4 µM), for the others: cytoprotection (ATP increase), most hits filed as activators. 230,000 tested, 0.14% active. AID 1471; active = well fitted curve in the direction sought with a large enough effect; inconclusive = small, poorly fitted or top-dose-only effect, or another doubt; inactive = no such curve, though single readings can be large; an effect the other way counts as inactive or inconclusive; also: % of control where 0% means no effect; nearly all actives have a fitted effect of over 45% in size
#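 Stable PC12 Q103-GFP cells in serum-supplemented, phenol red-free DMEM; induction by tebufenozide at 100 nM final; compound dose series; cell viability quantified luminescently from ATP.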
# HttQ103 aggreg: reduces HttQ103-GFP aggregates in PC12 cells. AID 1688. 220,000 tested, 1.1% active. Potency, µM (titrated, usually from 46.1 µM), without a hit: at the top dose activity change, negative = inhibition, actives largely listed as inhibitors. PC12 HttQ103-GFP aggregates, Acumen cytometry, 40 h; active = well fitted curve in the direction sought with a large enough effect; inconclusive = small, poorly fitted or top-dose-only effect, or another doubt; inactive = no such curve, though single readings can be large; an effect the other way counts as inactive or inconclusive; also: % is scaled to controls: 0 for no effect and ±100 for the full control effect; nearly all actives have a fitted effect of over 60% in size
#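 PC12/HTTQ103-GFP, ecdysone-inducible; teb 100 nM; cpd qHTS titration; GFP aggregates read on laser cytometer, Ex 488/Em 500-530 nm.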
# HPGD block: inhibitors of human 15-hydroxyprostaglandin dehydrogenase (HPGD) | P15428 | 150,000 tested, 4.3% active | purified HPGD, NADH fluorescence kinetic, PGE2 substrate | Potency, µM, inactives show at the top dose activity change, negative = inhibition, actives largely listed as inhibitors | AID 894; also: % is scaled to controls: 0 for no effect and ±100 for the full control effect
#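 NADH formation kinetics: reaction with 30 uM PGE2 and 1 mM NAD+ (final), 20 nM enzyme, Tris-HCl pH 8 with Tween 20, after 15 min compound preincubation at room temperature. Fluorescence change, last versus first of five reads.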
# JMJD2E inh: inhibitors of human JMJD2E histone demethylase. Potency, µM (titrated, usually from 57.1 µM), for inactives: top-dose activity change, negative = inhibition, most hits filed as inhibitors. 230,000 tested, 1.6% active. AID 2147. JMJD2E catalytic domain, FDH-coupled NADH fluorescence (FDH is formaldehyde dehydrogenase). B2RXH2;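 also: 0% = wells with enzyme and -100% = buffer wells without enzyme; nearly all actives have a fitted effect of over 50% in size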
# Target sequence (B2RXH2 1-337 limits assumed): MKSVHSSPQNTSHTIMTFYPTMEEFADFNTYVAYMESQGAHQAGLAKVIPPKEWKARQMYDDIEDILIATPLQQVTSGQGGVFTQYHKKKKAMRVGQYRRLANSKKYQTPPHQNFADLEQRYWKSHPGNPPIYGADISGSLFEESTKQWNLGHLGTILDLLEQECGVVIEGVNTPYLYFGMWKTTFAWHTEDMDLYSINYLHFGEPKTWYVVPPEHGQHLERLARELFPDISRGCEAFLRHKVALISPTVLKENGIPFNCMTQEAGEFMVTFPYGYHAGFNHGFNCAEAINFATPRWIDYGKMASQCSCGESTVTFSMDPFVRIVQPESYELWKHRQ
# Lamin A splicing: LMNA splicing modulation | Potency, µM (doses to about 46.1 µM), inactives show at the highest dose ratio change, negative = inhibition, most hits filed as inhibitors | HeLa LMNA splicing GFP/RFP minigene ratio, 48 h | 200,000 tested, 0.01% active; active = well fitted inhibition curve with a large enough effect in the signal ratio, with a control signal flat, not every such curve was filed as active; inconclusive = small, poorly fitted or top-dose-only effect, or effect the other way, or a change in a side signal; the % refers to the signal ratio; also: % is scaled to controls: 0 for no effect and ±100 for the full control effect
#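 S3 HeLa cells stably expressing lamin A-EGFP splicing minigene plus DsRed2, 600 cells/well, 48 h compound exposure at 37C. Laser-scanning cytometry; analysed as GFP (500-530 nm)/RFP (575-640 nm) total intensity ratio; 0.5% DMSO vehicle.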
# ALDH1A1 inh: ALDH1A1 (human) enzyme inhibition; P00352; Purified ALDH1A1, NADH fluorescence, propionaldehyde substrate; 220,000 tested, 7.3% active; Potency, µM (doses to about 75.3 µM), for inactives: top-dose activity, negative = inhibition, usual class: inhibitors; AID 1030;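 also: plate controls were no enzyme wells and a reference inhibitor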
# Target sequence (P00352 whole entry, looked up): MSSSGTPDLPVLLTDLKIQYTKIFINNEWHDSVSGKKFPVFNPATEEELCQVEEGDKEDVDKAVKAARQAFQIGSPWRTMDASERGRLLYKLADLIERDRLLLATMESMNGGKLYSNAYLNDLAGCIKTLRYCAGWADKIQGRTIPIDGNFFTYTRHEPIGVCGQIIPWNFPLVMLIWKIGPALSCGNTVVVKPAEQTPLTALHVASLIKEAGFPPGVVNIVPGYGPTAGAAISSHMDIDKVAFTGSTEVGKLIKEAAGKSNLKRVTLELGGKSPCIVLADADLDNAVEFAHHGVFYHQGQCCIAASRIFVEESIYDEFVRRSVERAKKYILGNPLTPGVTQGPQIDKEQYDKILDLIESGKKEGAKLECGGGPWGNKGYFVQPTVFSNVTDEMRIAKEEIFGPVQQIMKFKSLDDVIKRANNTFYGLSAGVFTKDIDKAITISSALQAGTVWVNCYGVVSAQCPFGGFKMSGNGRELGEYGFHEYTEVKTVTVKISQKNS
# * marks the source's active call; other numbers are inactive results; ? = inconclusive; · = not tested or not shown; [ ] = another dose, or the depositor's remark. A selection: hits, their analogues and other compounds. The true share with any hit is near 9.2%. Unless noted, calls follow the shape of the dose curve; as a rule, active = well fitted inhibition curve with a large enough effect (not every such curve was filed as active); inconclusive = small, poorly fitted or top-dose-only effect, or another doubt; inactive = no such curve, though single readings can be large or run the other way. Potency is read from the fitted curve at half-maximal effect.
SMILES,HTT ATP protect,HttQ103 aggreg,HPGD block,JMJD2E inh,Lamin A splicing,ALDH1A1 inh
O=C(N/N=C/c1cc(Cl)cc([N+](=O)[O-])c1O)c1ccccc1NS(=O)(=O)c1cccs1,17.2%[10 µM],-6.7%[9.22 µM],·,6.31µM*,·,·
C=C1c2cccc(O)c2C(O)=C2C(=O)[C@]3(O)C(O)=C(C(N)=O)C(=O)C(N(C)C)C3C(O)C12 (some centres not stated),·,·,15.8µM*,8.91µM*,·,7.4%
COc1cc(-c2cc(=O)c3c(O)c(OC)c(OC)c(O)c3o2)ccc1O,-9.3%[10 µM],3.0%[9.22 µM],·,20µM*,·,28.2µM*
CCCN1C(=O)C(Cc2nc3ccccc3c(=O)n2C)c2ccccc21 (configuration not stated),-20.3%,9.5%,-6.1%,-23.0%,8.4%,0.282µM*
COc1ccc(/C=C/C(=O)c2cc3c(cc2N)OCO3)cc1,-57.3%,-16.3%,·,22.4µM*,·,1.2%
CCOC(=O)C1=C(C)N=c2s/c(=C/c3ccco3)c(=O)n2C1c1cccc(OC)c1 (configuration not stated),-3.4%,7.3%,14.1µM*,-2.6%,2.2%,3.55µM*
Cc1cccc(C)c1NC(=O)[C@H](C)N,-6.8%[40.3 µM],18.2%[20.6 µM],-0.2%,-1.3%[25.5 µM],?,6.2%[20.9 µM]
CCOC(=O)c1ccc(NC(=O)C(C)Sc2nc(O)c(-c3ccccc3)c(=O)[nH]2)cc1 (configuration not stated),-33.7%,8.2%,·,-9.0%,?,-5.5%
COc1ccc(N2C(=O)C3CC(C)=C(C)CC3C2=O)c(OC)c1 (configuration not stated),-3.3%[10 µM],10.1%,-2.9%,-3.3%,0.5%,10.0%
C[C@H]1COC(=O)[C@H]2CCCN2C(=O)[C@@H](C)COC(=O)[C@H](Cc2ccccc2)NC1=O,-2.8%[10 µM],·,·,·,·,3.1%[13.5 µM]
Cc1ccccc1OCC(O)CN(Cc1ccccc1O)C1CCCCC1 (configuration not stated),-43.5%,-17.5%,·,-4.8%,?,7.4%
COc1ccc(NC(=O)c2c(NCc3cccc(OC)c3)sc3c2CCC3)cc1,·,·,·,·,5.0%[46 µM],·
Cn1ccnc1C1CCCCN1Cc1nc(-c2ccc(Cl)cc2)no1 (configuration not stated),-4.9%[10 µM],-2.0%[9.22 µM],·,-6.3%,·,?
Fc1ccc(-c2nnc(CN3CCC(c4nc5ccccc5s4)CC3)o2)cc1,-19.8%,11.2µM*,-19.0%,-19.1%,?,-14.6%
NC(=O)c1ccsc1NC(=O)COC(=O)CCOc1ccccc1,-5.4%[10 µM],-4.8%[9.22 µM],·,-9.7%,0.3%[46 µM],-4.4%
Cc1c(C(=O)N2CCC(C)CC2)c(S(=O)(=O)N2CCN(c3cccc(Cl)c3)CC2)c(C)n1C,·,·,·,·,6.0%[46 µM],·
COc1ccc(-c2noc(-c3ccc(Cl)cc3[N+](=O)[O-])n2)cc1OC,-8.6%[10 µM],5.2%,17.8µM*,-1.9%,-22.1%,-8.4%
S=C(Nc1cccc(Cl)c1Cl)Nn1cnnc1,-9.1%[10 µM],9.1%,25.1µM*,-2.7%,-5.3%,2.82µM*
S=c1[nH]ncn1NCc1ccc(Cl)cc1Cl,-23.9%,-6.1%,·,-1.5%,·,1.41µM*
COc1ccc(NC(=O)N2CCCC3(CCNCC3)C2)cc1,1.58µM*,·,-9.5%,·,·,-0.1%
Cc1cc(C)nc(N(C#N)CC(=O)c2ccccc2)n1,-13.2%,?,-27.8%,3.2%,-3.4%,28.2µM*
CC(C)NC(=O)N1CC2(CCN(C(=O)c3cccn3C)CC2)C1,?,·,-3.8%,·,·,9.1%
CCCCSCCCNC(=S)Nc1ccccc1C,-12.3%,22.4µM*,·,7.2%,?,3.6%
Cc1noc(C)c1-c1ccc2ncnc(Nc3ccccc3)c2c1,-94.7%,·,·,·,?,?
CCCc1nc2ccccc2c(=O)n1/N=C/c1ccc(O)cc1,-3.3%,?,-13.4%,-6.1%,?,-8.1%
SMILES,HTT ATP protect,HttQ103 aggreg,HPGD block,JMJD2E inh,Lamin A splicing,ALDH1A1 inh
CCn1cc(C(=O)O)c(=O)c2ccc(Cc3ccccc3)nc21,1.3%[1.9 µM],·,·,·,·,·
CC(C)(C)c1ccc(S(=O)(=O)N(CCCN2CCOCC2)Cc2cccs2)cc1,·,12.7%,25.1µM*,-7.1%,?,18.9%
O=C(OCc1cc2ccccc2[nH]c1=O)c1ccco1,6.5%[0.074 µM],1.6%,-21.5%,?,-13.6%,?
Cc1ccc(NC(=O)c2c3c(nc4ccccc24)CCC3)cc1S(=O)(=O)N(C)C,-44.6%,-12.3%,·,-11.4%,·,-2.2%
O=C(NC(=S)Nc1cccc2cnccc12)c1ccccc1,5.2%,?,·,7.3%,·,-6.4%
CCOC(=O)c1ccc(NC(=O)C2CCCO2)cc1 (configuration not stated),-12.5%,2.1%,25.1µM*,-0.3%,0.8%,-12.5%
O=C(O)c1ccccc1NS(=O)(=O)c1ccccc1F,·,·,-11.9%,·,·,1.8%
Cc1nnc(SCc2nnc(-c3ccccc3)o2)n(N)c1=O,-18.4%[10 µM],-30.7%,-28.6%,0.0%,-5.9%,4.7%
O=C(O)c1cc(-c2ccc(/C=N/N3C(=O)C4C5C=CC(CC5)C4C3=O)o2)ccc1Cl (configuration not stated),6.7%[10 µM],-12.4%[9.22 µM],·,?,-3.5%[46 µM],11.2µM*
O=C1CC(N2CCN(c3ccc(F)cc3)CC2)C(=O)N1Cc1cccs1 (configuration not stated),-8.2%[1.9 µM],7.4%,-10.7%,-0.8%,3.4%,14.1µM*
O=C(COc1ccccc1)Nc1ccc(S(=O)(=O)N2CCCCCC2)cc1,-20.3%,-8.1%,-15.5%,11.0%,-12.4%,-11.5%
COc1ccc(-c2nn3c(-c4ccc(F)cc4)nnc3s2)cc1,-24.7%[0.074 µM],0.9%,-23.3%,?,9.5%,?
COc1ccc(NC(=O)CN2CCN(Cc3ccc(F)cc3)S2(=O)=O)cc1Cl,·,·,·,·,-11.8%[46 µM],·
Cc1ccc(C(=O)NCC(=O)NCC(=O)OCC(=O)c2ccc([N+](=O)[O-])cc2)cc1,-8.0%,11.9%,-13.6%,-0.7%,14.5%,1µM*
Cc1ccc(C)c(C(=O)COc2ccc(C)nc2[N+](=O)[O-])c1,-81.6%,13.6%[9.22 µM],-16.1%,-5.7%,?,1.58µM*
CCOc1cc(/C=C/C(=O)c2ccc(C)cc2)ccc1OCC(=O)N(C)C,-9.6%[10 µM],26.9%,-6.6%,-2.4%,?,?
CC(=O)N1C2(C=CC1(C)C(=O)NCc1ccccn1)CCCCC2 (configuration not stated),-60.0%,·,-9.3%,?,·,?
Cc1ccc2cccc(Oc3ccc([N+](=O)[O-])cc3[N+](=O)[O-])c2n1,·,-2.0%,-18.5%,-9.8%,?,2.7%
O=c1cc[nH]c(=S)[nH]1,-3.2%,4.0%,-9.8%,5.8%,·,-3.8%
C/C(CC(=O)Nc1cccc(Cl)c1C)=N\NC(=O)C(=O)NCC(C)C,·,16.2%,-5.1%,5.3%,2.8%,?
CCN(C(=O)CSc1nc2ccccc2n1Cc1cc(C)ccc1C)c1ccccc1,·,·,·,·,5.7%[46 µM],·
